This note sets out measurements from PubChem BioAssay (NCI).

About 83,000 compounds went through this panel and 20% of them were active in at least one assay; those are over-represented in the sample as a whole.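 Cells were grown in 96-well plates and exposed to the test compound at a single concentration for 48 hours; results are reported as percent growth, with values below 10 considered active.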 Values without a mark were called inactive.

The subject of this experiment is SK-MEL-28 melanoma. As to the kind of experiment: NCI-60 one-dose screen, 48 h (100 = growth as untreated, 0 = no growth, -100 = all killed). The note with it: 10 µM unless noted.
With `O=C(Nc1ccc(Oc2ccc(Nc3nc4ccccc4s3)cc2)cc1)Nc1ccc(Cl)c(C(F)(F)F)c1`, the growth is 25.3%.

For `Cc1cc(N=Nc2ccc(-c3ccc(N=Nc4ccc(O)c(C(=O)O)c4)cc3)cc2)c(N)c(N=Nc2ccc(C(=O)O)cc2)c1N`, the growth is 80.6%.

Turning to `c1ccc2c(c1)cnc1ccccc12`, the growth is 118%.

For the molecule `Cc1cc(C)c2c(n1)sc1c(Nc3ccc(OCc4ccccc4)cc3)ncnc12`, the growth is 114%.

Regarding `Cc1ccc2oc(=O)cc(-c3nc4ccc([N+](=O)[O-])cc4[nH]3)c2c1`, the growth was 63.7%.

For the molecule `Cc1nc2ccc(Nc3nc(Cl)nc(N4CCOCC4)n3)cc2n1Cc1ccccc1`, the growth was 82.8%.

As to `CC(=O)c1c(O)c(C)c(O)c2c1OC1=CC(=O)/C(=C(/C)N)C(=O)C12C` (stereo not given), the growth is 105%.

Consider `O=C(CI)NCCNc1cccc2c(S(=O)(=O)O)cccc12`, for which the growth is 106%.

Regarding `O=c1[nH]cnc2nc[nH]c12`, the growth is 97.9%.

As for `CCN(CC)C(Cl)=Nc1ccc(Cl)cc1`, the growth is 106%.

As for `c1ccc2c(Cc3csc4ccccc34)csc2c1`, the growth was 82.9%.

For the molecule `COS(=O)(=O)CCN(CCOS(C)(=O)=O)S(C)(=O)=O`, the growth was 99.1%.

On to `COc1cc(C2CC(c3cccc(Nc4ccnc5cc(Cl)ccc45)c3)=NN2c2ccccc2)cc(OC)c1OC` (stereo not given), for which the growth was 67.2%.

As for `O=C1/C(=C\c2cccn2Cc2ccc(F)cc2)c2ccccc2N1c1c(Cl)cccc1Cl`, the growth is 87.4%.

With `CC(C)(C)c1ccc(Cn2c(-c3nonc3N)nc3ccccc32)cc1`, the growth is 72.7%.
